The values below come from PubChem BioAssay (NCATS).

The target in assay [1] is Androgen receptor (Homo sapiens) (UniProt P10275). In words: qHTS assay for small molecule agonists of androgen receptor signaling (AID 588515; active means well fitted curve in the direction sought with a large enough effect in the signal ratio, with a control signal flat; the % refers to the signal ratio). The settings on record: AR-UAS-bla HEK293, beta-lactamase ratio, agonist 16 h; hits give high values. The essentials: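 Stimulation of an AR-responsive β-lactamase reporter in GripTite HEK293 cells was measured after 16 h compound exposure at 37 °C, via CCF4 fluorescence after 2 h RT. EC50 from Hill fits, normalized to R1881 at 30 nM.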
For orientation: Quantitative high-throughput screening tests each substance at several concentrations.

Assay [2] has as its target Cytochrome P450 3A4 (Homo sapiens) (UniProt P08684). Description: qHTS Assay for Activators of Cytochrome P450 3A4 (AID 885; active means well fitted curve in the direction sought with a large enough effect; an effect the other way counts as inactive or inconclusive; further: nearly all actives have a fitted effect of over 65% in size). The essentials:
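CYP3A4 activity: Luciferin-PPXE O-dealkylation, 25uM substrate, 200mM KPO4, RT throughout. Read-out is luciferase luminescence; higher values reflect activation.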

Assay [3] concerns the target Bile acid receptor (Homo sapiens) (UniProt Q96RI1). In words: qHTS assay for small molecule antagonists of farnesoid X receptor signaling (AID 588526). The essentials: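 Antagonist mode: titrated compounds tested against chenodeoxycholic acid stimulation (normalized to 50 uM CDCA and DMSO) in GeneBLAzer HEK293T cells for 16 h. Beta-lactamase read by CCF4 fluorescence; IC50 from Hill fits.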

The target is the same in assay [4]. In words: qHTS assay for small molecule agonists of farnesoid X receptor signaling (AID 588527). Further: series mostly up to about 77 µM. The settings on record: HEK293T FXR-UAS-bla, beta-lactamase ratio, 16 h; hits give high values. An outline of the steps: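 FXR-UAS-bla HEK293T, 10% dialyzed FBS; cpds up to 92 uM titration, 16 h 37 C; CCF4 dye 2 h RT; fluorescence. Normalized to chenodeoxycholic acid 100 uM (100%) and DMSO (0%); Hill fit gives EC50, efficacy.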

Assay [5] in a line: qHTS assay to identify small molecules that stimulate interleukin-8 (IL-8) secretion (AID 651758; active means well fitted activation curve with a large enough effect in the signal ratio; the % refers to the signal ratio). An outline of the steps:
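Compounds are added to THP-1 cells (2000 per well) and left 16 hrs at 37 C. A labeled anti-IL-8 antibody pair is then added, and IL-8 secretion is measured by time-resolved FRET after 1-3 hrs at room temperature.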

A short description of assay [6]: Confirmation and Secondary Assay for Modulators of Hemoglobin Beta Chain Splicing at IVS2 654 locus (AID 910; active means well fitted curve in the direction sought with a large enough effect; an effect the other way counts as inactive or inconclusive;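 further: HeLa cells stably carrying EGFP split by mutant beta-globin IVS2-654 intron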). An outline of the steps:
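HeLa cells stably expressing EGFP interrupted by β-globin IVS2-654 intron, seeded overnight in Opti-MEM/2% FCS, then treated 2 days at 37 °C. Restored splicing read as total peak GFP intensity per well by laser scanning cytometry (488 nm excitation, 500–520 nm emission); 500 nM antisense PNA as control.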

Assay [7] in a line: Confirmation and Secondary Assay for Modulators of Hemoglobin Beta Chain Splicing at IVS2 705 locus (AID 930; active means well fitted curve in the direction sought with a large enough effect; an effect the other way counts as inactive or inconclusive;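 further: HeLa cells stably expressing the EGFP-705 splicing reporter; GFP fluorescence per well restored by corrected splicing of the IVS2-705 intron in EGFP; series mostly up to about 46 µM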). The essentials: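 Stable HeLa line with EGFP disrupted by mutant beta-globin intron 2 (705). Overnight attachment, then 2 days of compound at 37C, 5% CO2. Signal: peak GFP intensity summed over objects 5-250 µm.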
For assay [8], the target named is Ubiquitin carboxyl-terminal hydrolase 1 (Homo sapiens) (UniProt O94782). Description: Inhibitors of USP1/UAF1: Pilot qHTS (AID 504865; active means well fitted curve in the direction sought with a large enough effect; an effect the other way counts as inactive or inconclusive;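 further: rhodamine fluorescence freed from ubiquitin-rhodamine substrate followed over time; top concentration of the series differs between compounds; nearly all actives have a fitted effect of over 35% in size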). The essentials: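 Kinetic fluorescence assay: 1nM USP1/UAF1, 15 min compound preincubation, then 150nM Ub-Rho; 480/540 nm.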
The target of assay [9] is Androgen receptor (Homo sapiens) (UniProt P10275). In words: qHTS assay for small molecule antagonists of androgen receptor signaling (AID 588516; active means well fitted curve in the direction sought with a large enough effect in the signal ratio, with a control signal flat, not every such curve was filed as active; the % refers to the signal ratio). An outline of the steps:
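Antagonist-mode qHTS: inhibition of R1881 (10 nM)-driven beta-lactamase expression in GripTite HEK 293 cells is measured after 16 h; values are Hill-derived IC50s normalized between R1881 and DMSO wells.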

The test system of assay [10] is HIV-1 nucleocapsid protein NCp7 (binding to TG oligonucleotide). In words: HIV Nucleocapsid (AID 346; call rule not given here;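 further: potency means the concentration at half of the fitted maximal effect; potency is for inhibitors that block NC binding and lower polarization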). The settings on record: HIV-1 NC / fluorescein-TGTGTGTG probe, fluorescence polarization. The essentials: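 NCp7 100 nM + fluorescein TG4xF 10 nM; Hepes pH 7.5/250mM NaCl/1uM ZnCl2/0.004% PEG 20000; 1 hr RT; FP, 45 s exposure; oligo-only wells as negative control.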
Background: Polarisation of emitted light reports the rotation of a fluorescent probe.

Each structure is given as a SMILES string. “And” between values parts separate entries of the source, which are not always exact repeats. Identical values can stand only once. A number with no mark means an inactive call. Results filed as inconclusive are left out. A call without a number means that no potency is given here. The source made the active and inactive calls. Unless noted, the call rests on the fitted dose curve.

Cytochrome P450 3A4 (Homo sapiens), sequence (P08684 whole entry, looked up): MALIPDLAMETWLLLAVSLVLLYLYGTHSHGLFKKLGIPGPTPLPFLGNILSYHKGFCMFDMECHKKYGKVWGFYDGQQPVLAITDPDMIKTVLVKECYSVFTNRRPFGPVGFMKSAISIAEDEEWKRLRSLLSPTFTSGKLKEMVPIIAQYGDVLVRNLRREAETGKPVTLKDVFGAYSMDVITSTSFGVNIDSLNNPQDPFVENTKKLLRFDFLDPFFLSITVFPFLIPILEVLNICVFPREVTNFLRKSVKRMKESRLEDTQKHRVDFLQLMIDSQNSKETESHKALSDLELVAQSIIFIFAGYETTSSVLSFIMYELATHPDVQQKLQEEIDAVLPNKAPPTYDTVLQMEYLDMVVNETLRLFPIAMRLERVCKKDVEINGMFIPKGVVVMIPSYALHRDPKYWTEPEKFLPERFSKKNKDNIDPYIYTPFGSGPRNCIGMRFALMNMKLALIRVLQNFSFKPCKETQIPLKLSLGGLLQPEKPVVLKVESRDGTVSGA
Bile acid receptor (Homo sapiens), sequence (Q96RI1 whole entry, looked up): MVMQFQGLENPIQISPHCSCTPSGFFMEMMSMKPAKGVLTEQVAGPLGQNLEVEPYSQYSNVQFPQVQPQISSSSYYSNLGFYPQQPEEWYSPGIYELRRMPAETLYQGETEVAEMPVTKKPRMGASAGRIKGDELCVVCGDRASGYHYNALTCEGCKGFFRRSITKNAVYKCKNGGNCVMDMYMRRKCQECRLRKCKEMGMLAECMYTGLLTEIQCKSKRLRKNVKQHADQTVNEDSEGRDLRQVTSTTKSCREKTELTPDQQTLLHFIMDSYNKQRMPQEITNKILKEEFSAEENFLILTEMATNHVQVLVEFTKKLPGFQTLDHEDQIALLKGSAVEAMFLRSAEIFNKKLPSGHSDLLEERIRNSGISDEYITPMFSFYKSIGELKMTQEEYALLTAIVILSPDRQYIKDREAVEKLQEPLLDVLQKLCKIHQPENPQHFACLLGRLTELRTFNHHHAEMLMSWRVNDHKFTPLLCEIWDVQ
Androgen receptor (Homo sapiens), sequence (P10275 whole entry, looked up): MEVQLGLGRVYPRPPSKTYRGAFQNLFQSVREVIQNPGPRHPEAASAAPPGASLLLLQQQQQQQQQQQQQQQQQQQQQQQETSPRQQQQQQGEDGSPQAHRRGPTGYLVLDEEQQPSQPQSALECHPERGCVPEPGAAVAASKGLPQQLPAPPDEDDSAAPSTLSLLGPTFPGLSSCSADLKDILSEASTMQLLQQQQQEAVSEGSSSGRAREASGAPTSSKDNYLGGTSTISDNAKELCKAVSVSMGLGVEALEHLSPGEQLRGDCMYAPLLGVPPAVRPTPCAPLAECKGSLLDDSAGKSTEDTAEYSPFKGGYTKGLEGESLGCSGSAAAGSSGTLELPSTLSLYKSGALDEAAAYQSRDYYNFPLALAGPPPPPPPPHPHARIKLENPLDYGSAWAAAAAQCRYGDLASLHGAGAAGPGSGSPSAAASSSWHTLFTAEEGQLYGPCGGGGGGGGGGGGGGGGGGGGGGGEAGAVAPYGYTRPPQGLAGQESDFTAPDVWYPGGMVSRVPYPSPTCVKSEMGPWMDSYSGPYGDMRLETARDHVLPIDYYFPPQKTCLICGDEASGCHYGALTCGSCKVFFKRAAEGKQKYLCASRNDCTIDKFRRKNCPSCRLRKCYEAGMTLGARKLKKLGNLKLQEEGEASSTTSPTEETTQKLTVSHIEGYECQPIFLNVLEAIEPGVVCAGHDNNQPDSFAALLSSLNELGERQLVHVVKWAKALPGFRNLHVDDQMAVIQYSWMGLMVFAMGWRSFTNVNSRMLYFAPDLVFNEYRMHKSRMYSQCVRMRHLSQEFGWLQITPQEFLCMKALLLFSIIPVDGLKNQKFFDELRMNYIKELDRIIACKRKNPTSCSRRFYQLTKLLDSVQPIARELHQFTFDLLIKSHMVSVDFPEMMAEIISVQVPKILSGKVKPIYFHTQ
Ubiquitin carboxyl-terminal hydrolase 1 (Homo sapiens), sequence (O94782 whole entry, looked up): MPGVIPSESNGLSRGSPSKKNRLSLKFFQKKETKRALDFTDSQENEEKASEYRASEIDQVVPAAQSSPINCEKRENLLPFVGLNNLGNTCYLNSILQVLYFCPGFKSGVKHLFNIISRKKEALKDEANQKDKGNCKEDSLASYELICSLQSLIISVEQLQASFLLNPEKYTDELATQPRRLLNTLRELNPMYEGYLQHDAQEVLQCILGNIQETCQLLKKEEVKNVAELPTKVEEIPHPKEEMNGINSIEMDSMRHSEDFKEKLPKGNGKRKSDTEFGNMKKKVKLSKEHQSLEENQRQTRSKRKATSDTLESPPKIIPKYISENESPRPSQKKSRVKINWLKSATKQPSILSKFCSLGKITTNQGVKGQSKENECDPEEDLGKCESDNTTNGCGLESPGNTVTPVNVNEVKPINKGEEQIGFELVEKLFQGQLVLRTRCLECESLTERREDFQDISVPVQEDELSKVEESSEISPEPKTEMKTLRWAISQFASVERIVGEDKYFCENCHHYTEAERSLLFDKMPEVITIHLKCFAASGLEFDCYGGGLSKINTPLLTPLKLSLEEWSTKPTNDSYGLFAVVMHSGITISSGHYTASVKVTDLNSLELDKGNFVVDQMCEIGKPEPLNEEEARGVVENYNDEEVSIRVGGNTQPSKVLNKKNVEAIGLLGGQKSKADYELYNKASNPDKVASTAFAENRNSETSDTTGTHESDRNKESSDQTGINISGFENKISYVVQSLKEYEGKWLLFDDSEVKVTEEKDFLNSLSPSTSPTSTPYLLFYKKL

`COC(=O)Nc1nc2ccccc2[nH]1`: the activation in assay [1] is 10.4% and 9.09%.
As to `COc1cc(-c2ccc(N)c(OC)c2)ccc1N`, the Potency result in [2] was “inactive”.
`O=C(O)c1cccc(Cl)c1`: the outcome in assay [3] was inactive. In addition, the activation in assay [4] is 2.01%. Besides, the Potency entry in [5] was “inactive”.
For `Clc1ccc(C(Cl)(Cl)Cl)c(Cl)c1`, in assay [2], the Potency entry is “inactive”.
Same read-out and setting: in the case of `CCOP(=S)(OCC)SCCSCC` it was “inactive”; in that of `Cc1ccc(OP(=O)(Oc2ccc(C)cc2)Oc2ccc(C)cc2)cc1`, “inactive”.
For `CCCBr`, in assay [3], the result was inactive. Also, the activation in [4] is -1.67%. In [5], the Potency result is “inactive”.
Consider `ClC(Cl)C(Cl)Cl`, for which the outcome in [3] was inactive. Further, the activation in assay [4] was -2.53%.
Consider `COc1c(C(C)(C)C)cc([N+](=O)[O-])c(C)c1[N+](=O)[O-]`, for which the Potency result in assay [5] is “inactive”.
`ClC(Br)Br`: the outcome in assay [3] was inactive. Besides, the Potency result in assay [5] was “inactive”.
Regarding `Brc1ccc(Oc2ccc(Br)cc2Br)c(Br)c1`, the activation in [4] is -1.06%.
For `CC(C)(COCC1CO1)COCC1CO1` (centres undefined), the result in [3] was inactive. Besides, in assay [4], the activation is 1.49%. The Potency result in assay [5] was “inactive”.
`O=[N+]([O-])c1ccc(O)c([N+](=O)[O-])c1`: the molecule was classed as inactive in assay [6], in assay [7] and in assay [9]. For the same molecule, the Potency entry in assay [8] and in assay [5] was “inactive” throughout.
As to `CC(C)CC(C)N` (centres undefined), the Potency result in [5] was “inactive”.
Turning to `Oc1ccc(Cl)c(Cl)c1Cl`, the Potency result in assay [2] and in assay [5] was “inactive” in each case. Also, in [3], the result was inactive. Besides, in [4], the activation is 0.826%.
`CN(C)c1ccc(N=Nc2ccccc2)cc1`: the result in [3] was inactive. Also, the activation in [4] is -4.32%.
For `C=C(Cl)CCl`, in assay [5], the Potency result is “inactive”.
With `Oc1cc(Cl)c(Cl)c(Cl)c1Cl`, the Potency result in assay [2] is “inactive”.
Consider `N#Cc1ccc(CN2CC3(CCN(C(=O)c4ccncc4)CC3)C2)cc1`, for which the Potency in assay [10] is over 20 µM.
Still for that read-out and setting: with `COc1ccc(Oc2ncc3ncc(=O)n(C[C@H]4CCCO4)c3n2)cc1` the figure was over 20 µM.
As to `COc1cccc(Cn2c(=O)c(-c3cc(F)cc(F)c3)nc3cnc(N4CCNCC4)nc32)c1`, in assay [10], the Potency was over 20 µM.
Still for that read-out and setting: in the case of `CCNc1ncc2nc(C)c(=O)n(Cc3cccs3)c2n1` it was over 20 µM.
Take `Nc1ccc(-c2ccc(N)c(Cl)c2)cc1Cl`: in assay [2], the Potency result was “inactive”.
For the molecule `Cc1noc(C)c1C(=O)N1CCC2(CCCN(C(c3ccccc3)c3ccccc3)C2)CC1`, in assay [10], the Potency is over 20 µM.
Take `O=c1cnc2cnc(Oc3ccccc3)nc2n1C[C@H]1CCCO1`: in assay [10], the Potency is over 20 µM.
For the molecule `CCN(N=O)C(N)=O`, the outcome in [3] was inactive. Further, the activation in assay [4] is -1.35%.
As to `CN1CCN(c2ncc3nc(CCc4ccccc4)c(=O)n(Cc4cccs4)c3n2)CC1`, in assay [10], the Potency is over 20 µM.
